RXFP1 agonist – activates the human relaxin receptor RXFP1 | Potency, µM (doses to about 57.5 µM), for the others: top-dose activation, hits mostly activators | HEK293T-RXFP1 cAMP TR-FRET, 30 min; response scale: percent of porcine relaxin response, buffer zero | Q9HBX9 | AID 2676 | hit rate 0.3% among 370,000; also: potency is read from the fitted curve at half-maximal effect; % is scaled to controls: 0 for no effect and ±100 for the full control effect; nearly all actives have a fitted effect of over 60% in size
Target sequence (Q9HBX9 whole entry, looked up): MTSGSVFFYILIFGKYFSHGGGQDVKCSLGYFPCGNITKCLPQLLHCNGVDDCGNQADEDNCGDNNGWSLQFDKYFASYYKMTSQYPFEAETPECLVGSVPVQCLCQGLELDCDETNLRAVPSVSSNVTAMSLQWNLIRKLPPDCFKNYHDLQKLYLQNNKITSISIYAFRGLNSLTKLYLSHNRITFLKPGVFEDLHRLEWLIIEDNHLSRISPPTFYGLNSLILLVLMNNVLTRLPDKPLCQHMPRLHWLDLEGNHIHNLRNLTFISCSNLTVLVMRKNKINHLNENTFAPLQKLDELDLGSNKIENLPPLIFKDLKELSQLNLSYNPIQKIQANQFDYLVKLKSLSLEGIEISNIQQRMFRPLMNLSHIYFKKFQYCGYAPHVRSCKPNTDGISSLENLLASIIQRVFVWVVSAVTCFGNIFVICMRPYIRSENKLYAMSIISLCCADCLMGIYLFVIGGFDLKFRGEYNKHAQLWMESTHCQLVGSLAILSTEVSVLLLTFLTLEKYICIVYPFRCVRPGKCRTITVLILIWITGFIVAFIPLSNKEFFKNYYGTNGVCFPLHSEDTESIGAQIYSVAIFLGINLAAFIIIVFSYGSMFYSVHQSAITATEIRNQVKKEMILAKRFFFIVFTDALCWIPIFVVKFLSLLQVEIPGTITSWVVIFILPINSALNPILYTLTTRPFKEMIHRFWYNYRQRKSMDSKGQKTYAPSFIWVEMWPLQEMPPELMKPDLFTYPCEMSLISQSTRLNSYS
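HEK293T cells stably expressing RXFP1 were pretreated with the PDE4 inhibitor Ro 20174, exposed to compounds for 30 min at 37C, lysed, and cAMP was read by TR-FRET. Data normalized to buffer (basal) and 29 nM porcine relaxin (100%).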
gsp agonist – activates gsp, the McCune-Albright syndrome mutation; hit rate 0.13% among 340,000; gsp mutant cells, cAMP HTRF, 30 min; Potency, µM (highest dose often 76.9 µM), without a hit: top-dose activation (cAMP increase), hits mostly activators; active = well fitted activation curve with a large enough effect; inconclusive = small, poorly fitted or top-dose-only effect, or another doubt; inactive = no such curve, though single readings can be large or run the other way; cell line not stated here;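 also: phosphodiesterase inhibitor Ro 20-1724 added with compounds to block cAMP breakdown; potency is read from the fitted curve at half-maximal effect; nearly all actives have a fitted effect of over 60% in size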
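Cells in DMEM/10% FBS with G418 were pretreated with compounds in DMSO plus […] (300 uM stock) for 30 min at 37C. cAMP was measured by HTRF (cAMP-d2 plus anti-cAMP antibody-K) after 30 min at room temperature.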
Mm-Cpn inhibitor – M. maripaludis TRiC chaperonin inhibition; AID 504842; purified Mm-Cpn ATPase, ADP Transcreener TR-FRET; hit rate 0.031% among 330,000; Potency, µM (series often up to 76.9 µM), for the others: top-dose activity, negative = inhibition, usual class: inhibitors; also: potency is read from the fitted curve at half-maximal effect; % is scaled to controls: 0 for no effect and ±100 for the full control effect; nearly all actives have a fitted effect of over 80% in size
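Inhibition of chaperonin ATP hydrolysis is measured as reduced ADP production, detected by competitive TR-FRET in which signal falls with ADP. Final enzyme 25 nM and ATP 10 uM, reacted 30 min at 37°C.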
CCT modulator – modulators of cytosolic chaperonin (CCT/TRiC) activity; activity change, % (test concentration not listed), hits read low; hit rate 0.3% among 360,000; AID 651819; purified chaperonin ATPase assay, HTRF ADP detection, 30 min; in the data active = activity change below about -30%; also: % is scaled to controls: 0 for no effect and ±100 for the full control effect
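We incubate TRiC, 40 or 20 nM final, with library compounds at 76 uM and 10 uM ATP for 30 min at 37 °C. ADP formed is detected with Transcreener HTRF reagents after 30 min at room temperature.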
gsp antagonist – antagonists of gsp mutant (McCune-Albright syndrome); gsp-mutant cells, cAMP HTRF, 30 min; Potency, µM (series often up to 76.9 µM), without a hit: at the top dose activity change, negative = inhibition, hits mostly inhibitors; hit rate 0.4% among 340,000; AID 624288; calls by dose curve; cell line not stated here;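 also: intracellular cAMP measured with PDE inhibitor Ro 20-1724 present during compound exposure; potency is read from the fitted curve at half-maximal effect; % is scaled to controls: 0 for no effect and ±100 for the full control effect; nearly all actives have a fitted effect of over 65% in size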
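G418-selected cells were plated in DMEM/10% FBS for 16-24 h at 37C, then treated with compounds plus the PDE inhibitor […] (300 uM solution added) for 30 min at 37C. Intracellular cAMP was measured by HTRF after 30 min lysis at room temperature.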
RXFP1 antag – blocks the human relaxin receptor RXFP1 | activity change, negative = inhibition, % at 57.5 µM | Q9HBX9 | HEK293-RXFP1, relaxin-stimulated cAMP HTRF, 30 min; hits give low values | hit rate 0.59% among 350,000;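 active = activity change of -60% or lower, but not beyond a set lower limit; inconclusive = change between -60% and -40%, or beyond the set limit; inactive = change above -40%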; also: % is scaled to controls: 0 for no effect and ±100 for the full control effect
* marks the source's active call; other numbers are inactive results; [ ] = remark or other dose. Compounds with a hit are over-represented: about 1.2% of the library has one in this group of screens. Unless noted, calls follow the shape of the dose curve; as a rule, active = well fitted curve in the direction sought with a large enough effect; inconclusive = small, poorly fitted or top-dose-only effect, or another doubt; inactive = no such curve, though single readings can be large; an effect the other way counts as inactive or inconclusive.

Screening O=C(c1cccc(Br)c1)N1CCN(c2ccc(N3CCOCC3)nn2)CC1 returned RXFP1 agonist 0.0%, gsp agonist 17.8%, Mm-Cpn inhibitor -0.1%, CCT modulator -1.3, gsp antagonist -2.6% and RXFP1 antag -16.9.
For CC(=O)NC1C(=O)N(CCN2CCOCC2)c2ccc(Cl)cc21 (stereo not given) the results were RXFP1 agonist -2.4%, gsp agonist inconclusive, Mm-Cpn inhibitor -6.5%, CCT modulator -30.0*, gsp antagonist 5.4% and RXFP1 antag -28.9.
Screening CN(Cc1ccc(C(C)(C)C)cc1)Cc1cccc2ccccc12 returned RXFP1 antag -19.4.
S=c1[nH]nc(C2CCCCC2)n1/N=C/c1ccccc1Cl was read as RXFP1 agonist -3.5%, gsp agonist 27.3%[15.4 µM], Mm-Cpn inhibitor -0.3%, CCT modulator 1.0, gsp antagonist 39.8µM* and RXFP1 antag -37.5.
`CCc1ccc(C(=O)CC2(O)C(=O)N(CCc3ccccc3)c3ccc(Cl)cc32)cc1` (stereo not given) gave RXFP1 agonist -1.5% and RXFP1 antag -32.3.
For COC(=O)C(Nc1ccccc1Cl)(c1cc(C)c(O)c(C)c1)C(F)(F)F (stereo not given) the results were RXFP1 agonist 8.4%, gsp agonist inconclusive, Mm-Cpn inhibitor -0.7%, CCT modulator 0.1, gsp antagonist -7.8% and RXFP1 antag -64.1*.
For Cc1nc2cc(NC(=O)c3ccc(N4C(=O)CCC4=O)cc3)ccc2s1 the results were RXFP1 agonist 0.2%, gsp agonist 5.1%, Mm-Cpn inhibitor 0.9%, CCT modulator -75.8*, gsp antagonist 8.5% and RXFP1 antag -9.3.
For O=C(CSc1nccn1Cc1ccco1)Nc1cc(C(F)(F)F)ccc1Cl the results were RXFP1 agonist 0.5% and RXFP1 antag -8.7.
For Cc1ccc2c(c1)CCCN2C(=O)c1cc(C)c(C)s1 the results were RXFP1 agonist 3.2%, gsp agonist 2.6%[15.4 µM], Mm-Cpn inhibitor -7.8%, CCT modulator -32.6*, gsp antagonist -12.5% and RXFP1 antag -17.7.
`CC(=O)NC1C(=O)N(CCN2CCOCC2)c2ccc(C)cc21` (stereo not given) gave RXFP1 agonist 0.3%, gsp agonist 25.0%, Mm-Cpn inhibitor -9.7%, CCT modulator -0.6, gsp antagonist 5.5% and RXFP1 antag -1.6.
Screening CC(c1ccco1)N(C(=O)CSc1ccc(Br)cc1)c1ccccn1 (stereo not given) returned RXFP1 agonist -0.7%, gsp agonist -5.9%, Mm-Cpn inhibitor 0.2%, CCT modulator 1.8, gsp antagonist 35.5µM* and RXFP1 antag -3.9.
Screening COc1ccc(-c2cncnc2-c2ccc(OC)cc2O)cc1 returned RXFP1 agonist 0.9%, gsp agonist 23.6%, Mm-Cpn inhibitor 0.4%, CCT modulator -6.6, gsp antagonist -20.1% and RXFP1 antag -2.8.
`Cc1ccc2c(c1)c(=O)c(S(=O)(=O)c1ccc(F)cc1)cn2CC(=O)Nc1ccc2c(c1)OCO2` gave RXFP1 agonist -1.3%.
Screening Cc1cc(C)n(-c2nc(NCCN(C)C)c3c4c(sc3n2)COC(C)(C)C4)n1 returned RXFP1 agonist -3.7%, gsp agonist 2.1%, Mm-Cpn inhibitor 0.5%, CCT modulator 0.2, gsp antagonist 16.1% and RXFP1 antag -71.5*.
Screening COc1ccc(CNC(=O)CC2C[C@H](C(=O)N(C(C)C)C(C)C)[C@@]3(C)c4[nH]c5ccccc5c4CCN3C2=O)cc1OC (stereo not given in full) returned Mm-Cpn inhibitor -0.8%, CCT modulator -46.7* and gsp antagonist 1.4%.
For COc1ccc(C(NC(=O)c2c(F)c(F)c(F)c(F)c2F)c2ccccc2)cc1 (stereo not given) the results were RXFP1 agonist -2.2%, gsp agonist -37.9%, Mm-Cpn inhibitor -14.7%, CCT modulator 0.1, gsp antagonist 31.6µM* and RXFP1 antag inconclusive.
CCNc1nc(C)c2cc(Br)c(=O)n(CC)c2n1 was read as RXFP1 agonist inconclusive, gsp agonist 20µM*, Mm-Cpn inhibitor -4.7%, CCT modulator -2.6, gsp antagonist 8.1% and RXFP1 antag 11.4.
`O=C(CCC(=O)N1CCSc2ccccc21)NCc1ccccc1Cl` gave RXFP1 agonist 4.6% and RXFP1 antag -8.6.
`O=C(CN1C(=O)c2ccc(Br)cc2C1=O)NCC1CCCO1` (stereo not given) gave RXFP1 agonist inconclusive, gsp agonist 7.08µM*, Mm-Cpn inhibitor 0.0%, CCT modulator 0.6, gsp antagonist 13.1% and RXFP1 antag 11.2.
Screening O=C(c1ccc2c(c1)N(Cc1ccccc1)C(=O)c1ccccc1S2=O)N1CCC(Cc2ccccc2)CC1 (stereo not given) returned RXFP1 agonist -1.6%.
O=C(Cn1cc2c(n1)CCCC2)NCCCN1CCN(c2ccccc2F)CC1 was read as RXFP1 agonist 1.1%, gsp agonist -20.8%, Mm-Cpn inhibitor 1.4%, CCT modulator -46.3* and gsp antagonist 8.8%.
Screening OC1(c2ccc(F)cc2)CSC(=Nc2cccnc2)N1Cc1ccco1 (stereo not given) returned RXFP1 agonist 0.1%, gsp agonist -0.1%[15.4 µM], Mm-Cpn inhibitor -0.2%, CCT modulator -2.6 and RXFP1 antag -62.0*.
CCN1CCN(C(=O)c2ccc(-c3nc4ccccc4s3)s2)CC1 was read as RXFP1 agonist 2.5%, gsp agonist 6.7%, Mm-Cpn inhibitor 1.4%, CCT modulator -1.4, gsp antagonist 7.3% and RXFP1 antag 5.4.
O=C(OCc1cccc([N+](=O)[O-])c1)c1cnccn1 was read as RXFP1 agonist 22.4µM*, gsp agonist 5.62µM*, Mm-Cpn inhibitor -4.3%, CCT modulator 0.0, gsp antagonist 15.9% and RXFP1 antag -0.2.
Screening CC1CCCN(C(=O)c2ccc(CSc3nc4ccncc4n3Cc3ccccc3)cc2)C1 (stereo not given) returned RXFP1 agonist 9.9% and RXFP1 antag -36.6.
`O=C(CCCCCCCCC#CI)Oc1ccccc1` gave RXFP1 antag 1.8.
For Cc1ccc(S(=O)Cc2nc(-c3ccc(C(=O)NC(C)c4ccccc4)cc3)oc2C)cc1 (stereo not given) the results were RXFP1 agonist -0.1%.
Screening CCn1c(=N)c(C(=O)NC)cc2c(=O)n3cccc(C)c3nc21 returned RXFP1 agonist 26.3%, gsp agonist 11.6%, Mm-Cpn inhibitor -9.2%, CCT modulator -1.8, gsp antagonist 7.0% and RXFP1 antag 4.9.
Screening COc1ccccc1NC(=O)CSc1nnc2c3ccccc3n(C(C)C)c2n1 returned RXFP1 agonist 4.7% and RXFP1 antag -2.4.

Bioassay records: PubChem BioAssay, National Center for Advancing Translational Sciences (NCATS)
